The source of these data is PubChem BioAssay.

Active and inactive are the calls of the source. Unless noted, the rule behind the calls is not given here.

Test [1] relates to XIP peptide (Xip251-270) binding. Briefly: XIP fragment 251-270 binding compounds – biochemical, small-molecule microarray, fluorescence 635/667 nm, 0.1 µg/mL protein, primary screen (AID 1182). The conditions noted are these: fluorescent protein binding, 635 nm, higher = more signal, called active from +8 up or from −8 down.
For another test, the system named is XIP peptide (Xip251-270). Put plainly: compounds binding XIP fragment 251-270 – biochemical, small-molecule microarray, fluorescence 635/667 nm, 0.5 µg/mL protein, primary screen (AID 1183). The conditions noted are these: fluorescence 635 nm, higher = more signal.
Test [2] is described as follows: blood-stage malaria parasite viability loss – strain 3D7, DAPI fluorescence, 100 nL, primary screen (AID 1184).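 Note: parasites grown inside human red blood cells in medium with human serum.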 The conditions noted are these: P. falciparum 3D7 growth, 3 d, higher = more signal.
For test [3], the target named is Homeobox protein Hox-A13 (Mus musculus) (UniProt Q62424). Briefly: disruptors of Hoxa13 oligonucleotide interaction – biochemical, fluorescence polarization, labeled oligonucleotide, primary screen (AID 1185). The conditions noted are these: Hoxa13:DNA binding, 15 min, higher = more signal, called active from +8 up or from −8 down. Background: Fluorescence polarisation rises when a labelled molecule tumbles more slowly, as on binding a larger partner.

A short description of test [4]: blockers of DNA damage checkpoint Chk1 activation – imaging, HeLa, hydroxyurea, phospho-Chk1 antibody, percent positive cells, primary screen (AID 1186). The conditions noted are these: hydroxyurea-induced phospho-Chk1 immunofluorescence imaging, higher = more signal.
Test [5] is described as follows: blockers of DNA damage checkpoint Chk1 activation – imaging, HeLa, hydroxyurea, phospho-Chk1 nuclear intensity, primary screen (AID 1187). The conditions noted are these: hydroxyurea-induced phospho-Chk1 immunofluorescence imaging, higher = more signal.

Homeobox protein Hox-A13 (Mus musculus), sequence (Q62424 whole entry, looked up): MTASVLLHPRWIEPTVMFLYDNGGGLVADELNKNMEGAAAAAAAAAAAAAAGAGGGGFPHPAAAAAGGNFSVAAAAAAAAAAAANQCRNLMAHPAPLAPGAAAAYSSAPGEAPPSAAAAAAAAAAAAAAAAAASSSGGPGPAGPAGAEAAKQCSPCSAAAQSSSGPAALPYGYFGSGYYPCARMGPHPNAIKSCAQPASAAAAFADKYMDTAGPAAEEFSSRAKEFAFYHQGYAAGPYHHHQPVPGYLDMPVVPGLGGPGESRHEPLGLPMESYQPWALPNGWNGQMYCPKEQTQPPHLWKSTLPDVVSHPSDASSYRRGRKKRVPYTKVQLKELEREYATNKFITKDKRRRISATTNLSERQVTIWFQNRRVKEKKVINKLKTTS

Turning to `O=C(NCCO)C1=C[C@H](Oc2ccccc2I)[C@@H](O)[C@H](NCc2ccc(F)cc2)C1`, the values for the composite z-score (in test [1]; in the test with XIP peptide (Xip251-270)) were 0.234 (inactive) and -0.875, respectively. Moreover, the z-score in test [2] is -1.61; in test [3], -6.81 (inactive); in test [4] it was 0.079 (inactive); in test [5], -0.34 (inactive).

On to `NCCCC[C@@H]1NC(=O)[C@H]2C[C@@H](C(=O)NCc3ccc(F)cc3)[C@@H](c3cccc(OCCO)c3)N2C1=O`, for which the results for the composite z-score (in test [1]; in the test with XIP peptide (Xip251-270)) were 0.752 (inactive) and 0.837, respectively. Besides, the z-score in test [2] is 0.0979; in test [3], 5.72 (inactive); in test [4], -0.281 (inactive); in test [5] it was -0.45 (inactive).

`Cc1ccc(S(=O)(=O)N2[C@@H](c3ccccc3)C(C(=O)O)=CC[C@H]2c2ccc(C#N)cc2)cc1`: the composite z-score in test [1] was 0.556 (inactive); in the test with XIP peptide (Xip251-270), 0.848. For the same compound, the z-score in test [2] was -1.26; in test [3] it was -6.06 (inactive); in test [4], 0.0247 (inactive); in test [5], -0.206 (inactive).

As for `O=C1N(Cc2ccccc2)c2ccccc2[C@H]2OC(c3ccc(OCCCO)cc3)=N[C@@]12Cc1ccccc1`, the composite z-score in test [1] was 0.447 (inactive); with XIP peptide (Xip251-270), 0.821. Moreover, the z-score is -2.41 in test [2], -2.4 (inactive) in test [3], -0.335 (inactive) in test [4] and -0.59 (inactive) in test [5].

As to `C[N+](C)(C)CCCC[C@@H]1NC(=O)[C@H]2C[C@@H](C(=O)NCCCCCNC(=O)CS)[C@@H](c3ccc(O)cc3)N2C1=O`, the composite z-score in test [1] was 0.949 (inactive); in the test with XIP peptide (Xip251-270), 0.696. Besides, the z-score in test [2] is -0.0941; in test [3], -0.677 (inactive); in test [4], 0.0225 (inactive); in test [5] it was 0.579 (inactive).

For `COC(=O)C1=CC(CCCO)=CC(c2ccc(CN3CCCC3)cc2)N(Cc2sc3ccccc3c2Cl)C=C1C(=O)OC` (stereo unspecified), the values for the composite z-score (in test [1]; with XIP peptide (Xip251-270)) were 4.74 (inactive) and 0.916, respectively. Besides, the z-score in test [2] was -1.95; in test [3] it was -1.23 (inactive); in test [4] it was -0.438 (inactive); in test [5] it was -0.402 (inactive).

On to `CCCCN1CC=CC23O[C@@H]4C=CCOC(=O)[C@@H]4[C@H]2C(=O)N(C(CO)C(C)C)[C@@H]3C1=O` (stereo partly specified), for which the composite z-score in test [1] is -0.332 (inactive); in the test with XIP peptide (Xip251-270) it was -0.186. In addition, the z-score in test [2] was -0.156; in test [3] it was -5.09 (inactive); in test [4], 0.216 (inactive); in test [5], 0.118 (inactive).

On to `COc1ccc(CCNC(=O)[C@@]2(Sc3ccc(C)cc3)CC(=O)N(Cc3cc(C(F)(F)F)cc(C(F)(F)F)c3)[C@@H]2c2ccc(CO)cc2)cc1`, for which the results for the composite z-score (in test [1]; in the test on XIP peptide (Xip251-270)) were -0.461 (inactive) and 0.705, respectively. Besides, the z-score is 0.264 in test [2], -2.57 (inactive) in test [3], 0.132 (inactive) in test [4] and 0.282 (inactive) in test [5].

Take `C#CCN(C/C=C/c1ccccc1)[C@H](CO[Si](C)(C)C(C)(C)C)c1ccccc1`: the composite z-score in test [1] was 0.141 (inactive); with XIP peptide (Xip251-270) it was 0.0247. Also, the z-score was -0.775 in test [2], -0.229 (inactive) in test [3], 0.229 (inactive) in test [4] and -0.274 (inactive) in test [5].

With `COCCOC(=O)N1C(=O)[C@@]2(c3cc(C#CCC(C(=O)OC)C(=O)OC)ccc31)[C@H](C(=O)N1CCc3cc(OC)c(OC)cc3C1)[C@H]1C(=O)O[C@H](c3ccccc3)[C@H](c3ccccc3)N1[C@@H]2c1ccc(O)cc1`, the results for the composite z-score (in test [1]; in the test on XIP peptide (Xip251-270)) were 0.596 (inactive) and 0.676, respectively. In addition, the z-score in test [2] was -2.02; in test [3], -1.46 (inactive); in test [4] it was 0.182 (inactive); in test [5], 0.424 (inactive).

Regarding `COCCOC(=O)N1C(=O)[C@@]2(c3cc(C#CC4=CCCCC4)ccc31)[C@H](c1ccccc1OCCO)N1[C@H](c3ccccc3)[C@H](c3ccccc3)OC(=O)[C@H]1[C@@H]2C(N)=O`, the composite z-score in test [1] is -0.0632 (inactive); in the test with XIP peptide (Xip251-270), 0.558. The z-score in test [2] was -2.27; in test [3] it was -0.721 (inactive); in test [4], -0.254 (inactive); in test [5] it was -0.167 (inactive).

Turning to `CC(C)C[C@@H]1NC(=O)[C@H]2C[C@@H](C(=O)NCCCCCNC(=O)CS)[C@@H](c3ccc(O)cc3)N2C1=O`, the composite z-score in test [1] was 0.563 (inactive); in the test on XIP peptide (Xip251-270) it was 0.692. The z-score in test [2] is -0.92; in test [3], -3.85 (inactive); in test [4], -0.37 (inactive); in test [5], -0.291 (inactive).

For `CN1C(=O)C2C(C1=O)C1C=C(c3ccc(CO)cc3)C2C(c2cccs2)N1C` (stereo unspecified), the composite z-score in test [1] is 0.482 (inactive); in the test on XIP peptide (Xip251-270), -0.202. The z-score is -2.32 in test [2], -6.12 (inactive) in test [3], -0.89 (inactive) in test [4] and -0.76 (inactive) in test [5].

With `COC(=O)[C@@H]1N=C(c2ccc(OCCCO)cc2)O[C@@H]1c1ccccc1CN=[N+]=[N-]`, the composite z-score in test [1] was 0.0222 (inactive); with XIP peptide (Xip251-270), 0.362. The z-score in test [2] is -0.776; in test [3], -2.74 (inactive); in test [4], -0.196 (inactive); in test [5] it was -0.0701 (inactive).

Regarding `CO[C@H]1O[C@H](CO)[C@@H](OC(=O)Nc2ccc(C(F)(F)F)cc2)[C@H](OC(=O)Nc2ccccc2-c2ccccc2)[C@@H]1OC(=O)Nc1ccccc1-c1ccccc1`, the composite z-score was 1.39 (inactive) in test [1] and 0.827 in the test on XIP peptide (Xip251-270). Moreover, the z-score was -2.28 in test [2], -4.13 (inactive) in test [3], 0.206 (inactive) in test [4] and 0.0324 (inactive) in test [5].

On to `COCCOC(=O)N1C(=O)[C@@]2(c3cc(C#Cc4ccc(OC)cc4)ccc31)[C@H](C(=O)N1CCCCCCC1)[C@H]1C(=O)O[C@H](c3ccccc3)[C@H](c3ccccc3)N1[C@@H]2c1ccccc1OCCO`, for which the composite z-score was 1.65 (inactive) in test [1] and 0.728 in the test with XIP peptide (Xip251-270). Further, the z-score was -2.15 in test [2], 4.81 (inactive) in test [3], -0.0224 (inactive) in test [4] and 0.504 (inactive) in test [5].

Take `Cc1ccc(F)cc1S(=O)(=O)N[C@@H]1CCN(Cc2ccc3c(c2)OCO3)C1`: the composite z-score in test [1] was 0.92 (inactive); in the test on XIP peptide (Xip251-270), 0.321. Further, the z-score in test [2] was 0.531; in test [3], -3.75 (inactive); in test [4], -0.201 (inactive); in test [5], -0.271 (inactive).

For the compound `COCCOC(=O)N1C(=O)[C@@]2(c3ccccc31)[C@H](C(=O)N1CCCCCCC1)[C@H]1C(=O)O[C@H](c3ccccc3)[C@H](c3ccccc3)N1[C@@H]2c1ccc(O)cc1`, the composite z-score in test [1] is 3.54 (inactive); with XIP peptide (Xip251-270) it was 0.83. Also, the z-score in test [2] is -0.621; in test [3] it was 2.5 (inactive); in test [4] it was -0.391 (inactive); in test [5] it was -0.586 (inactive).

With `CC(C)[C@@H](C(=O)O)n1cc(-c2ccccc2)nn1`, the values for the composite z-score (in test [1]; in the test on XIP peptide (Xip251-270)) were 0.767 (inactive) and 0.237, respectively. Further, the z-score in test [2] was 0.273; in test [3], -0.769 (inactive); in test [4] it was 0.391 (inactive); in test [5], 0.0268 (inactive).

For `COCCOC(=O)N1C(=O)[C@@]2(c3ccccc31)[C@H](C(N)=O)[C@H]1C(=O)O[C@H](c3ccccc3)[C@H](c3ccccc3)N1[C@@H]2c1ccc(OCCO)cc1`, the composite z-score in test [1] is 0.675 (inactive); in the test with XIP peptide (Xip251-270) it was 0.638. The z-score was 0.0624 in test [2], -4.49 (inactive) in test [3], 0.114 (inactive) in test [4] and -0.0135 (inactive) in test [5].

In the case of `NC(=O)NCC#Cc1ccc2c(c1)[C@]1(C(=O)N2)[C@H](C(=O)N2CCCCCCC2)[C@H]2C(=O)O[C@H](c3ccccc3)[C@H](c3ccccc3)N2[C@@H]1c1ccc(O)cc1`, the figures for the composite z-score (in test [1]; in the test on XIP peptide (Xip251-270)) were 0.123 (inactive) and 0.833, respectively. The z-score in test [2] is 0.285; in test [3] it was -0.376 (inactive); in test [4] it was 0.0378 (inactive); in test [5], -0.144 (inactive).
